Source: PubChem BioAssay (NCATS)
“And” between values parts separate entries of the source, which are not always exact repeats. Equal entries are not always repeated. Values without a mark were called inactive. Inconclusive results are not listed. A call without a number means that no potency is given here. The source made the active and inactive calls. Unless noted, the call rests on the fitted dose curve; in most records, active means well fitted curve in the direction sought with a large enough effect; inconclusive means small, poorly fitted or top-dose-only effect, or another doubt; inactive means no such curve, though single readings can be large; an effect the other way counts as inactive or inconclusive.

Experiments:
JEG-3 = assay: Primary qHTS to identify gynecologic anti-cancer compounds using libraries of approved drugs and bioactive compounds (AID 1345084); conditions: Gynecologic cancer cell panel viability, ATPlite luminescence, 48 h; series mostly up to 57.5 µM; further: nearly all actives have a fitted effect of over 55% in size
Summary of the method: (§1)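 In this quantitative HTS, cell killing is estimated from loss of ATP-dependent luciferase light. Cells see five compound concentrations over a 48 h exposure.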

OV90 = assay: as above; conditions: Gynecologic cancer cell panel viability, ATPlite luminescence, 48 h; series mostly up to 57.5 µM
Summary of the method: as §1

PA-1 = assay: as above; conditions: Gynecologic cancer cell panel viability, ATPlite luminescence, 48 h; series mostly up to 57.5 µM
Summary of the method: as §1

SKOV3 = assay: as above; conditions: Gynecologic cancer cell panel viability, ATPlite luminescence, 48 h; series mostly up to 57.5 µM
Summary of the method: as §1

Tov-21-G = assay: as above; conditions: Gynecologic cancer cell panel viability, ATPlite luminescence, 48 h; series mostly up to 57.5 µM
Summary of the method: as §1

Tov112D = assay: as above; conditions: Gynecologic cancer cell panel viability, ATPlite luminescence, 48 h; series mostly up to 57.5 µM
Summary of the method: as §1

[1] = Drug repurposing screens with cells derived from glioblastoma tumor samples (AID 1345199); conditions: GBM patient neurospheres viability, ATP luminescence, 48 h; further: nearly all actives have a fitted effect of over 40% in size; further: potency means the concentration at half of the fitted maximal effect
Summary of the method: (§2)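 Four patient lines of CD133+ GBM neurospheres were screened at several concentrations; hits were retested in those lines plus three slower-growing GBM lines, using 48-hour treatment and ATP-based viability.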

astro = assay: as above; conditions: viability, ATP luminescence, 48 h; series mostly up to 45.9 µM
Summary of the method: as §2

[2] = target: Nuclear receptor subfamily 1 group I member 2 (Rattus norvegicus) (UniProt Q9R1A7); assay: qHTS assay for small molecule activators of the rat pregnane X receptor (rPXR) signaling pathway (AID 651751; call rule not given here); conditions: rPXR reporter cells, luciferase (One-Glo), 24 h
[3] = at 45.9 µM (top of the series), tumour line B
[4] = at 45.9 µM (top of the series), tumour line D
[5] = at 46.1 µM (top of the series), tumour line C
[6] = at 20 µM (top of the series), tumour line C
[7] = at 21.2 µM (top of the series), tumour line B
[8] = at 21.2 µM (top of the series), tumour line D
[9] = at 46 µM (top of the series), tumour line A

Chain of Nuclear receptor subfamily 1 group I member 2 (Rattus norvegicus) (Q9R1A7 whole entry, looked up): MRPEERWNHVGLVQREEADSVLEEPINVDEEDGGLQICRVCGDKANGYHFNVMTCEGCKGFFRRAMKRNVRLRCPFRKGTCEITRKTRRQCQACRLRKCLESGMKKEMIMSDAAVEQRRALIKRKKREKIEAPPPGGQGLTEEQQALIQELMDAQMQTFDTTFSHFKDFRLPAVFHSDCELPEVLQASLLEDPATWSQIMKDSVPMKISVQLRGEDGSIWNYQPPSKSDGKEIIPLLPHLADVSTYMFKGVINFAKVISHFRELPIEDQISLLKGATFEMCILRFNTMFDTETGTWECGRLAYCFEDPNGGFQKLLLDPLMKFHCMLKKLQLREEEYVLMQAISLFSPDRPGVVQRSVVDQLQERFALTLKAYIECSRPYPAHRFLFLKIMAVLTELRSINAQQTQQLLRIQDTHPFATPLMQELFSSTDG

SMILES: CC(=O)N[C@@H](Cc1ccc(O)cc1)C(=O)O
- outcome (JEG-3): inactive
- Potency (OV90): inactive
- outcome (PA-1): inactive
- outcome (SKOV3): inactive
- outcome (Tov-21-G): inactive
- outcome (Tov112D): inactive
- activity, negative = cell killing [1, 3]: -9.92%
- activity, negative = cell killing [1, 4]: -7.49%
- activity, negative = cell killing [1, 5]: 6.62%
- outcome (astro): inactive

SMILES: CCCCCCCCCCCCCCCCN
- outcome (JEG-3): inactive
- Potency (OV90): inactive
- outcome (PA-1): inactive
- outcome (SKOV3): inactive
- outcome (Tov-21-G): inactive
- outcome (Tov112D): inactive
- activity, negative = cell killing [1, 3]: -8.19%
- activity, negative = cell killing [1, 4]: -19.2%
- activity, negative = cell killing [1, 5]: -20.5%
- outcome (astro): inactive

SMILES: CC(=O)SC[C@@H](Cc1ccccc1)C(=O)NCC(=O)OCc1ccccc1
- outcome (JEG-3): inactive
- Potency (OV90): inactive
- outcome (PA-1): inactive
- outcome (SKOV3): inactive
- outcome (Tov-21-G): inactive
- outcome (Tov112D): inactive
- activity, negative = cell killing [1, 6]: 2.42%
- activity, negative = cell killing [1, 7]: -12.3%
- activity, negative = cell killing [1, 8]: -8.77%
- outcome (astro): inactive

SMILES: Cc1ccsc1C(=CCCN1CCC[C@@H](C(=O)O)C1)c1sccc1C
- outcome (JEG-3): inactive
- Potency (OV90): inactive
- outcome (PA-1): inactive
- outcome (SKOV3): inactive
- outcome (Tov-21-G): inactive
- outcome (Tov112D): inactive
- activity, negative = cell killing [1, 3]: -2.91%
- activity, negative = cell killing [1, 4]: -7.39%
- activity, negative = cell killing [1, 5]: 2.1%
- outcome (astro): inactive

SMILES: Cc1cc(-n2nc3ccc(Cl)cc3n2)c(O)c(C(C)(C)C)c1
- outcome (JEG-3): inactive
- Potency (OV90): inactive
- outcome (PA-1): inactive
- outcome (SKOV3): inactive
- outcome (Tov-21-G): inactive
- outcome (Tov112D): inactive
- activity, negative = cell killing [1, 3]: -1.32%
- activity, negative = cell killing [1, 4]: -14.3%
- Potency ([1]; tumour line A): 7.94 µM (active)
- outcome (astro): inactive

SMILES: CC(CN(C)C)C(C)(O)Cc1ccc(Cl)cc1 (stereo not given)
- outcome (JEG-3): inactive
- Potency (OV90): inactive
- outcome (PA-1): inactive
- outcome (SKOV3): inactive
- outcome (Tov-21-G): inactive
- outcome (Tov112D): inactive
- activity, negative = cell killing [1, 3]: -15.1%
- activity, negative = cell killing [1, 5]: -8.21%
- Potency ([1]; tumour line A): 20 µM (active)
- outcome (astro): inactive

SMILES: NCc1ccc(S(N)(=O)=O)cc1
- outcome (JEG-3): inactive
- Potency (OV90): inactive
- outcome (PA-1): inactive
- outcome (SKOV3): inactive
- outcome (Tov-21-G): inactive
- outcome (Tov112D): inactive
- activity, negative = cell killing [1, 6]: 8.51%
- activity, negative = cell killing [1, 7]: -1.96%
- activity, negative = cell killing [1, 8]: -7.46%
- outcome (astro): inactive

SMILES: Cc1cccc(Nc2ccccc2C(=O)O)c1C
- outcome (JEG-3): inactive
- Potency (OV90): inactive
- outcome (PA-1): inactive
- outcome (SKOV3): inactive
- outcome (Tov-21-G): inactive
- outcome (Tov112D): inactive
- activity, negative = cell killing [1, 3]: -15.4%
- activity, negative = cell killing [1, 4]: -14.4%
- activity, negative = cell killing [1, 9]: -20%
- activity, negative = cell killing [1, 5]: -15.4%
- max response [2]: 2.62%

SMILES: NS(=O)(=O)c1ccc(NC(=O)CCC(=O)O)cc1
- outcome (JEG-3): inactive
- Potency (OV90): inactive
- outcome (PA-1): inactive
- outcome (SKOV3): inactive
- outcome (Tov-21-G): inactive
- outcome (Tov112D): inactive
- activity, negative = cell killing [1, 3]: -12.7%
- activity, negative = cell killing [1, 4]: 0.766%
- activity, negative = cell killing [1, 5]: -4.81%
- outcome (astro): inactive

SMILES: C[N+](C)(C)CC[N+]1(C)Cc2c(Cl)c(Cl)c(Cl)c(Cl)c2C1
- outcome (JEG-3): inactive
- Potency (OV90): inactive
- outcome (PA-1): inactive
- outcome (SKOV3): inactive
- outcome (Tov-21-G): inactive
- outcome (Tov112D): inactive
- activity, negative = cell killing [1, 3]: -5.4%
- activity, negative = cell killing [1, 4]: -17.9%
- activity, negative = cell killing [1, 5]: -19.9%
- outcome (astro): inactive

SMILES: Cc1ccc(S(=O)(=O)NC(=O)NC2CCCCCCC2)cc1
- outcome (JEG-3): inactive
- Potency (OV90): inactive
- outcome (PA-1): inactive
- outcome (SKOV3): inactive
- outcome (Tov-21-G): inactive
- outcome (Tov112D): inactive
- activity, negative = cell killing [1, 3]: -4.76%
- activity, negative = cell killing [1, 4]: 3.34%
- activity, negative = cell killing [1, 9]: -27.8%
- outcome (astro): inactive

SMILES: CCCCCCCCCCOc1cc2c(=O)c(C(=O)OCC)c[nH]c2cc1OCC
- activity change, negative = cytotoxicity (JEG-3): 6.94% [at 6.55 µM]
- activity change, negative = cytotoxicity (OV90): -2.35% [at 6.55 µM]
- activity change, negative = cytotoxicity (PA-1): -2.19% [at 6.55 µM]
- activity change, negative = cytotoxicity (SKOV3): 0.739% [at 6.55 µM]
- activity change, negative = cytotoxicity (Tov-21-G): 1.05% [at 6.55 µM]
- activity change, negative = cytotoxicity (Tov112D): -6.94% [at 6.55 µM]
- activity, negative = cell killing [1, 3]: 2.17%
- activity, negative = cell killing [1, 4]: -20.1%
- activity, negative = cell killing [1, 5]: -26.1%
- outcome (astro): inactive

SMILES: Cc1c(N(C)C)c(=O)n(-c2ccccc2)n1C
- outcome (JEG-3): inactive
- Potency (OV90): inactive
- outcome (PA-1): inactive
- outcome (SKOV3): inactive
- outcome (Tov-21-G): inactive
- outcome (Tov112D): inactive
- activity, negative = cell killing [1, 3]: -5.14%
- activity, negative = cell killing [1, 4]: -8.5%
- activity, negative = cell killing [1, 9]: -17.7%
- activity, negative = cell killing [1, 5]: -17.7%
- outcome (astro): inactive
- max response [2]: -0.504% and 0.241%

SMILES: C=CCOc1ccccc1OCC(O)CNC(C)C (stereo not given)
- outcome (JEG-3): inactive
- Potency (OV90): inactive
- outcome (PA-1): inactive
- outcome (SKOV3): inactive
- outcome (Tov-21-G): inactive
- outcome (Tov112D): inactive
- activity, negative = cell killing [1, 6]: -4.31%
- activity, negative = cell killing [1, 7]: 1.37%
- activity, negative = cell killing [1, 8]: -11.5%
- outcome (astro): inactive

SMILES: CC(=O)NS(=O)(=O)c1ccc(N)cc1
- outcome (JEG-3): inactive
- Potency (OV90): inactive
- outcome (PA-1): inactive
- outcome (SKOV3): inactive
- outcome (Tov-21-G): inactive
- outcome (Tov112D): inactive
- activity, negative = cell killing [1, 3]: -8.29%
- activity, negative = cell killing [1, 4]: -18.7%
- activity, negative = cell killing [1, 9]: -22.6%
- activity, negative = cell killing [1, 5]: -4.02%
- outcome (astro): inactive
- max response [2]: -2.2%

SMILES: Cc1ccc(S(=O)(=O)NC(=O)NC2CCCCC2)cc1
- outcome (JEG-3): inactive
- Potency (OV90): inactive
- outcome (PA-1): inactive
- outcome (SKOV3): inactive
- outcome (Tov-21-G): inactive
- outcome (Tov112D): inactive
- activity, negative = cell killing [1, 3]: -0.759%
- activity, negative = cell killing [1, 4]: 4.18%
- activity, negative = cell killing [1, 5]: -11.1%
- outcome (astro): inactive

SMILES: Cc1ccccc1N=Nc1ccc(N=Nc2c(O)ccc3ccccc23)c(C)c1
- outcome (JEG-3): inactive
- Potency (OV90): inactive
- outcome (PA-1): inactive
- outcome (SKOV3): inactive
- outcome (Tov-21-G): inactive
- outcome (Tov112D): inactive
- activity, negative = cell killing [1, 3]: -15.7%
- activity, negative = cell killing [1, 4]: -2.5%
- activity, negative = cell killing [1, 5]: -1.06%
- outcome (astro): inactive

SMILES: NCC1CCC(C(=O)Oc2ccc(CCC(=O)O)cc2)CC1 (stereo not given)
- outcome (JEG-3): inactive
- Potency (OV90): inactive
- outcome (PA-1): inactive
- outcome (SKOV3): inactive
- outcome (Tov-21-G): inactive
- outcome (Tov112D): inactive
- activity, negative = cell killing [1, 3]: -0.713%
- activity, negative = cell killing [1, 4]: -15%
- activity, negative = cell killing [1, 5]: 8.61%
- outcome (astro): inactive
